In the library only some 3.4% were active in any assay of this set; here they are far more common.
TROY signal inh: TROY signaling inhibition. Q293 LMP1-TROYcd NF-kB luciferase reporter, 4 h. inhibition, % at 10 µM. 360,000 compounds, 0.98% hits. AID 1347056;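 active = compounds whose plate-normalised and pattern-corrected inhibition of the luciferase reporter signal at the single screening dose is 50% or more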
EBV LMP1 NFkB: Epstein-Barr LMP1 NF-kappaB reporter inhibition | inhibition, % at 12.5 µM | 350,000 compounds, 0.69% hits | LMP1-induced NF-kappaB luciferase reporter cells, luminescence | AID 504558; in the data active = inhibition above about 41%;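 also: 0% = neutral control wells and 100% = reference inhibitor control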
HIF-2a inh: HIF-2a inhibition. inhibition, % at 18.8 µM. 360,000 compounds, 0.72% hits. 786-0 RCC cells HIF-2a reporter, luciferase luminescence, overnight;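 active = inhibition of the luminescence signal of 40% or more relative to plate controls, in a single-dose primary screen at 18.75 µM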
TWEAK Fn14 block: inhibitors of TWEAK-Fn14 interaction signaling; TWEAK-stimulated Fn14 reporter cells, luciferase luminescence, 8 h; inhibition, % at 10 µM; 360,000 compounds, 2% hits; in the data active = inhibition above about 50%
Shn3 3UTR inh: Schnurri-3 reporter inhibition in Clone20 osteoblasts. Clone20 osteoblast Shn3 3'UTR firefly luciferase, 24 h. inhibition, % at 12.5 µM. 360,000 compounds, 0.52% hits. AID 588674;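 active = mean inhibition of at least 75% with every replicate also reaching 75%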;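 also: 0% = median of neutral control wells and 100% = pilot-screen positive control compound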
TRPM1 prom inh: inhibitors of MITF-driven TRPM1 promoter in melanoma cells; inhibition, % at 12.5 µM; SK-MEL-5 TRPM1 promoter luciferase, 24 h; 330,000 compounds, 0.83% hits;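 active = mean inhibition across replicates of 60% or more, whatever share of single replicates reaches that level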
Starred values were filed as active, the others as inactive; nt = no result shown.

SMILES	TROY signal inh	EBV LMP1 NFkB	HIF-2a inh	TWEAK Fn14 block	Shn3 3UTR inh	TRPM1 prom inh
CN(c1ccc(Cl)cc1)S(=O)(=O)c1nnc(NC(=O)c2ccco2)s1	8.9	1.4	-2.8	9.0	1.7	4.2
O=C(O)c1ccccc1C(=O)c1cccc2c(Br)cccc12	16.8	8.6	10.2	-6.7	-4.8	-5.5
Cc1ccc(S(=O)(=O)Nc2nnc(CC(C)(C)C)s2)cc1	-21.9	0.8	11.6	108.5*	-3.0	nt
Cc1cccc(S(=O)(=O)NC(=O)C2(C)CCN2C(=O)CC2CCCCC2)c1 (centres undefined)	1.4	nt	10.0	-1.4	2.8	nt
Cc1cc(NC(=O)c2cc([N+](=O)[O-])ccc2Cl)no1	9.7	2.5	16.0	-19.5	-14.7	8.0
COc1ccc2[nH]c(C)c(-c3csc(N)n3)c2c1	-1.2	-11.2	13.9	9.0	-4.6	1.0
CCCc1[nH]c2ccc(C(=O)OC)cc2c1CCC	-41.7	-1.8	-27.4	-15.9	-15.7	-3.1
C=C(C)Cn1cnc2cc(C)c(C)cc21	-4.2	5.1	4.6	86.0*	15.4	-1.0
CC1CCCC(NC(=O)C2CCN(S(=O)(=O)c3cccc4nonc34)CC2)C1C (centres undefined)	1.7	0.0	-1.5	0.4	2.0	-11.4
CCCCc1c(-c2ccc(OC)cc2)ncn1CCc1ccccc1OC	43.3	nt	-33.2	49.3	nt	nt
Oc1cccc(/C=N/NC(=S)NCCN2CCOCC2)c1O	11.9	48.4*	9.8	-25.7	80.8	12.9
COc1ccc(N=Nc2cc(-c3ccccc3)ccc2O)cc1	-45.5	7.1	-73.2	-10.9	-9.1	-0.7
CCCC(=O)N1CCC1(C)C(=O)NCc1ccccc1SC (centres undefined)	-1.1	nt	7.2	-0.8	4.2	nt
CCCCn1c(-c2ccncc2)nc2c1c(=O)[nH]c(=O)n2CC(C)C	nt	-4.4	6.7	76.4*	-6.3	-2.7
COc1cc(/C=C/C(=O)O)cc(S(=O)(=O)N2CCN(S(=O)(=O)c3ccc(Cl)cc3)CC2)c1OC	3.1	1.2	7.1	25.2	0.0	-3.8
CCOC(=O)C(NC(=O)c1ccccc1)(Nc1cccc(C)n1)C(F)(F)F (centres undefined)	-14.7	-1.3	12.6	-12.4	-1.8	0.1
C=CCn1c(SCC(=O)Nc2sccc2C(N)=O)nc2ccccc2c1=O	33.8	0.9	12.8	46.2	66.4	7.6
O=S(CC(O)(c1ccccc1)c1ccccc1)CC(O)(c1ccccc1)c1ccccc1	5.6	-7.2	11.0	6.0	12.1	nt
CN(CCCNC(=O)CCC(=O)N1CCOc2ccccc21)Cc1ccccc1	3.5	5.6	4.0	5.0	-0.9	9.7
COc1cc(OC)cc(C(=O)N2CCCc3ccccc32)c1	40.6	9.8	-63.6	51.7*	1.1	16.2
COc1cc(/C=C2\SC(=O)NC2=O)ccc1Oc1ccc([N+](=O)[O-])cn1	-9.2	6.3	-45.3	-8.2	9.0	2.6
CC1(C(=O)Nc2ccc3c(c2)OCCO3)CCN1C(=O)c1cccc(F)c1 (centres undefined)	1.6	nt	10.9	-15.2	-9.7	nt
O=C1C=C(c2cccc3c2sc2ccccc23)C[C@@H](c2ccc(F)cc2)C1	-9.3	-0.9	-11.2	-26.3	-2.4	-2.0
CCC(=O)Nc1cc(SCCO)cc([N+](=O)[O-])c1	6.4	-4.3	14.9	7.6	-10.7	-1.1
Cc1cccc(/C=N/NC(=O)c2ccccc2OCc2cccc(Br)c2)n1	19.6	30.2	7.0	76.5*	50.1	15.1
SMILES	TROY signal inh	EBV LMP1 NFkB	HIF-2a inh	TWEAK Fn14 block	Shn3 3UTR inh	TRPM1 prom inh
Cc1ccc([N+](=O)[O-])cc1S(=O)(=O)N(C(=O)c1ccncc1)c1ccc2oc3c(c2c1)CCCC3	21.7	2.4	15.2	-2.5	-21.7	2.1
CC1CCCCN1C(=O)c1cc(-c2ccc3c(c2)OCO3)on1 (centres undefined)	12.2	-31.6	-153.1	23.8	-100.2	-134.8
CC(C)(C)NC(=O)CN(Cc1ccccc1)S(=O)(=O)c1ccccc1	3.5	-0.4	13.8	53.9*	1.5	4.6
COc1ccc(C(O)c2nc(-c3cccc(F)c3)cs2)cc1 (centres undefined)	-20.5	nt	-48.5	1.5	81.8*	nt
Cc1ccc(Nc2c(-c3ccccn3)nc3cccc(C)n23)cc1	8.4	27.1	28.8	14.8	89.8*	70.6*
O=C(NN=Cc1ccccc1OC(F)F)c1cccc(S(=O)(=O)N2CCCC2)c1	6.9	-3.6	12.1	8.4	-11.8	6.7
Cc1cc(C)c(C(=O)/C=C/c2cccs2)c(=O)[nH]1	10.1	12.2	-17.9	46.0	-28.7	4.4
N#Cc1c(F)cccc1N1CCOCC1	nt	1.8	13.5	87.4*	-5.6	9.7
CCOC(=O)c1sc(NC(=O)Nc2ccccc2Cl)cc1C	69.4*	-95.1	-232.7	69.7*	-52.5	-34.0
COC(=O)c1c(C)[nH]c(C(=O)C(C)OC(=O)c2c(C)noc2C)c1C (centres undefined)	7.8	0.1	9.8	24.1	16.6	-5.7
CN(C)C(=O)c1c(NC(=O)c2ccco2)sc2c1CCCCC2	65.0*	5.6	-12.2	29.9	0.3	-10.1
Cc1ccc(C(=O)Nc2cccc(C(=O)N/N=C/c3ccccc3F)c2)cc1	-29.5	58.7*	-42.9	-10.3	-44.7	6.3
O=C(Nc1cccc(Cl)c1N1CCCC1)c1ccc([N+](=O)[O-])o1	23.7	8.6	7.1	-15.8	-30.2	23.1
CCOC(=O)/C=C/C(=O)Nc1ccc(Oc2ccccc2)cc1	8.5	-3.6	33.6	70.8*	2.2	6.9
Cc1ccccc1-n1c(C)cc(/C=C(\C#N)C(=O)NCC2CCCO2)c1C (centres undefined)	59.0*	-34.9	-173.7	56.0*	-37.7	-57.8
CC(=O)c1c(N2CCOCC2)[nH]c(-c2ccccc2)nc1=S	66.9*	-2.2	23.6	15.3	-14.2	-1.8
Cc1ccc(S(=O)(=O)N2CCN(c3ncnc4sccc34)CC2)cc1	9.9	18.9	19.4	21.5	87.1*	19.5
CCCCCCCCCCCCCCCC[n+]1cccc2ccccc21	53.7*	29.7	93.8*	72.1*	92.0*	103.2*
COC(=O)[C@@H]1[C@@H](C#N)C2(c3ccccc3-c3ccccc32)N(c2ccc(Cl)cc2)N1C#N	-6.8	4.5	63.6*	17.3	60.5	37.8
O=[N+]([O-])c1cc([N+](=O)[O-])c2c(=Nc3ccccc3)n(-c3ccccc3)n(O)c2c1	0.3	-10.5	-13.5	20.6	-6.7	61.1*
CCn1c2ccccc2c2cc(/C=N/O)ccc21	34.1	21.1	3.3	71.2*	13.9	-1.6
Cc1onc(-c2ccccc2)c1C(=O)OCC(=O)Nc1ccc(OC(F)(F)F)cc1	52.2*	-0.4	7.5	14.6	-103.5	-6.9
